{"source": "paper PMC8384837", "about": "“Expanding the binding specificity for RNA recognition by a PUF domain”", "experiment_in_all_cases": "yeast three-hybrid, YBZ-1, SC-Leu-His + 0.5 mM 3-AT, 4 days", "conditions_in_all_cases": "tags: N-Gal4 AD-HA kept; label: inside an RPR1-promoter hybrid RNA with tandem MS2 sites; ssRNA", "key": {"[1]": {"biological_target": "PUM1 PUF domain R3-CRR (Homo sapiens, UniProt Q14671 828-1176, Q939R)", "how_it_was_run": "(§1)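 Pumilio-1 PUF domain libraries, randomized (NNK) at the three base-contacting residues of each repeat, were co-expressed with matching RNA elements from a centromeric plasmid in strain YBZ-1 (LexA–MS2 coat fusion, HIS3 reporter). Transformants were plated on SC-Leu (input) and SC-Leu-His + 0.5 mM 3-AT (selection) for four days, and repeat regions were PCR-amplified and Illumina-sequenced. The interaction score is the log2 change in variant frequency from input to selection, with pseudocount 1 where absent.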"}, "[2]": {"biological_target": "PUM1 PUF domain R3-LHG (Homo sapiens, UniProt Q14671 828-1176, C935L;R936H;Q939G)", "how_it_was_run": "as §1"}, "[3]": {"biological_target": "PUM1 PUF domain R3-WWR (Homo sapiens, UniProt Q14671 828-1176, C935W;R936W;Q939R)", "how_it_was_run": "as §1"}, "[4]": {"biological_target": "PUM1 PUF domain R3-SEE (Homo sapiens, UniProt Q14671 828-1176, C935S;R936E;Q939E)", "how_it_was_run": "as §1"}, "[5]": {"biological_target": "PUM1 PUF domain R2-NWW (Homo sapiens, UniProt Q14671 828-1176, Y900W;Q903W)", "how_it_was_run": "as §1"}, "[6]": {"biological_target": "PUM1 PUF domain R5-ERK (Homo sapiens, UniProt Q14671 828-1176, C1007E;Q1011K)", "how_it_was_run": "as §1"}, "[7]": {"biological_target": "PUM1 PUF domain R3-GPF (Homo sapiens, UniProt Q14671 828-1176, C935G;R936P;Q939F)", "how_it_was_run": "as §1"}, "[8]": {"biological_target": "T1, PUM1 PUF domain R6-QRQ (Homo sapiens, UniProt Q14671 828-1176, N1043Q;Y1044R)", "T1 sequence": "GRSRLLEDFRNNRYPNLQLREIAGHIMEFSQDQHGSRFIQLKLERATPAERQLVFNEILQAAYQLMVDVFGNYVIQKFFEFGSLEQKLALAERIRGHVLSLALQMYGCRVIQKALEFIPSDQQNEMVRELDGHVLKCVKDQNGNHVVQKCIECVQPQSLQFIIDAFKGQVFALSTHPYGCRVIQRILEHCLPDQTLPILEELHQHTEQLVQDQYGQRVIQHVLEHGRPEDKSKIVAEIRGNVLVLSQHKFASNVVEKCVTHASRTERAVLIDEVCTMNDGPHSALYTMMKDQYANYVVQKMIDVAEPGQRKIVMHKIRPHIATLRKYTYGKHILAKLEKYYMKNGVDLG", "how_it_was_run": "as §1"}, "[9]": {"biological_target": "PUM1 PUF domain R5-GRI (Homo sapiens, UniProt Q14671 828-1176, C1007G;Q1011I)", "how_it_was_run": "as §1"}, "[10]": {"biological_target": "PUM1 PUF domain R3-DFL (Homo sapiens, UniProt Q14671 828-1176, C935D;R936F;Q939L)", "how_it_was_run": "as §1"}, "[11]": {"biological_target": "PUM1 PUF domain R5-KFV (Homo sapiens, UniProt Q14671 828-1176, C1007K;R1008F;Q1011V)", "how_it_was_run": "as §1"}, "[12]": {"biological_target": "PUM1 PUF domain R7-TSS (Homo sapiens, UniProt Q14671 828-1176, S1079T;N1080S;E1083S)", "how_it_was_run": "as §1"}, "[13]": {"biological_target": "PUM1 PUF domain R4-DHR (Homo sapiens, UniProt Q14671 828-1176, N971D;Q975R)", "how_it_was_run": "as §1"}, "[14]": {"biological_target": "PUM1 PUF domain R4-PFQ (Homo sapiens, UniProt Q14671 828-1176, N971P;H972F)", "how_it_was_run": "as §1"}, "[15]": {"biological_target": "PUM1 PUF domain R2-PWE (Homo sapiens, UniProt Q14671 828-1176, N899P;Y900W;Q903E)", "how_it_was_run": "as §1"}, "[16]": {"biological_target": "PUM1 PUF domain R1-GRK (Homo sapiens, UniProt Q14671 828-1176, S863G;Q867K)", "how_it_was_run": "as §1"}, "[17]": {"biological_target": "T2, PUM1 PUF domain R6-CYT (Homo sapiens, UniProt Q14671 828-1176, N1043C;Q1047T)", "T2 sequence": "T1 sequence with Q216C, R217Y, Q220T", "how_it_was_run": "as §1"}, "[18]": {"biological_target": "PUM1 PUF domain R1-KLS (Homo sapiens, UniProt Q14671 828-1176, S863K;R864L;Q867S)", "how_it_was_run": "as §1"}, "[19]": {"biological_target": "PUM1 PUF domain R5-GVR (Homo sapiens, UniProt Q14671 828-1176, C1007G;R1008V;Q1011R)", "how_it_was_run": "as §1"}, "[20]": {"biological_target": "PUM1 PUF domain R5-KLH (Homo sapiens, UniProt Q14671 828-1176, C1007K;R1008L;Q1011H)", "how_it_was_run": "as §1"}}, "note": "Changes are numbered by the printed parent chain."}
{"sequence": "GGCUAGAACUAGUGGAUCCCCCGGCGCCCGGCGGCUCGAGCCCGGGUAAGUGUAAGUAGUCUGCAUGCCGCCGGGCGCCAUGCCUGCAGGUCGACUCUAGAAAACAUG", "values": [{"measurement": "binding signal", "setting": "[1]", "result": "1.17 log2 enrichment (interaction score)"}, {"measurement": "binding signal", "setting": "[2]", "result": "6.02 log2 enrichment (interaction score)"}, {"measurement": "binding signal", "setting": "[3]", "result": "5.22 log2 enrichment (interaction score)"}, {"measurement": "binding signal", "setting": "[4]", "result": "2.43 log2 enrichment (interaction score)"}]}
{"sequence": "GGCUAGAACUAGUGGAUCCCCCGGCGCCCGGCGGCUCGAGCCCGGGUAAGUGUAAAUAGUCUGCAUGCCGCCGGGCGCCAUGCCUGCAGGUCGACUCUAGAAAACAUG", "values": [{"measurement": "binding signal", "setting": "[5]", "result": "3.94 log2 enrichment (interaction score)"}, {"measurement": "binding signal", "setting": "[1]", "result": "2.78 log2 enrichment (interaction score)"}, {"measurement": "binding signal", "setting": "[6]", "result": "4.01 log2 enrichment (interaction score)"}, {"measurement": "binding signal", "setting": "[7]", "result": "5.65 log2 enrichment (interaction score)"}, {"measurement": "binding signal", "setting": "[8]", "result": "2.52 log2 enrichment (interaction score)"}, {"measurement": "binding signal", "setting": "[9]", "result": "3.04 log2 enrichment (interaction score)"}, {"measurement": "binding signal", "setting": "[10]", "result": "2.6 log2 enrichment (interaction score)"}, {"measurement": "binding signal", "setting": "[3]", "result": "0.59 log2 enrichment (interaction score)"}, {"measurement": "binding signal", "setting": "[11]", "result": "3.95 log2 enrichment (interaction score)"}]}
{"sequence": "GGCUAGAACUAGUGGAUCCCCCGGCGCCCGGCGGCUCGAGCCCGGGUAAGUGUGAAUAGUCUGCAUGCCGCCGGGCGCCAUGCCUGCAGGUCGACUCUAGAAAACAUG", "values": [{"measurement": "binding signal", "setting": "[9]", "result": "3.52 log2 enrichment (interaction score)"}]}
{"sequence": "GGCUAGAACUAGUGGAUCCCCCGGCGCCCGGCGGCUCGAGCCCGGGUAAGUUUAAAUAGUCUGCAUGCCGCCGGGCGCCAUGCCUGCAGGUCGACUCUAGAAAACAUG", "values": [{"measurement": "binding signal", "setting": "[12]", "result": "2.55 log2 enrichment (interaction score)"}]}
{"sequence": "GGCUAGAACUAGUGGAUCCCCCGGCGCCCGGCGGCUCGAGCCCGGGUAAGUGUAUAUAGUCUGCAUGCCGCCGGGCGCCAUGCCUGCAGGUCGACUCUAGAAAACAUG", "values": [{"measurement": "binding signal", "setting": "[13]", "result": "4.76 log2 enrichment (interaction score)"}, {"measurement": "binding signal", "setting": "[14]", "result": "5.54 log2 enrichment (interaction score)"}]}
{"sequence": "GGCUAGAACUAGUGGAUCCCCCGGCGCCCGGCGGCUCGAGCCCGGGUAAGUGUAAAGAGUCUGCAUGCCGCCGGGCGCCAUGCCUGCAGGUCGACUCUAGAAAACAUG", "values": [{"measurement": "binding signal", "setting": "[15]", "result": "4.9 log2 enrichment (interaction score)"}]}
{"sequence": "GGCUAGAACUAGUGGAUCCCCCGGCGCCCGGCGGCUCGAGCCCGGGUAAGUGUAAAUUGUCUGCAUGCCGCCGGGCGCCAUGCCUGCAGGUCGACUCUAGAAAACAUG", "values": [{"measurement": "binding signal", "setting": "[16]", "result": "3.96 log2 enrichment (interaction score)"}]}
{"sequence": "GGCUAGAACUAGUGGAUCCCCCGGCGCCCGGCGGCUCGAGCCCGGGUAAGUGUAAUUAGUCUGCAUGCCGCCGGGCGCCAUGCCUGCAGGUCGACUCUAGAAAACAUG", "values": [{"measurement": "binding signal", "setting": "[1]", "result": "2.3 log2 enrichment (interaction score)"}, {"measurement": "binding signal", "setting": "[2]", "result": "4.7 log2 enrichment (interaction score)"}, {"measurement": "binding signal", "setting": "[3]", "result": "3.35 log2 enrichment (interaction score)"}]}
{"sequence": "GGCUAGAACUAGUGGAUCCCCCGGCGCCCGGCGGCUCGAGCCCGGGUAAGUGUACAUAGUCUGCAUGCCGCCGGGCGCCAUGCCUGCAGGUCGACUCUAGAAAACAUG", "values": [{"measurement": "binding signal", "setting": "[13]", "result": "6.79 log2 enrichment (interaction score)"}]}
{"sequence": "GGCUAGAACUAGUGGAUCCCCCGGCGCCCGGCGGCUCGAGCCCGGGUAAGUGAAAAUAGUCUGCAUGCCGCCGGGCGCCAUGCCUGCAGGUCGACUCUAGAAAACAUG", "values": [{"measurement": "binding signal", "setting": "[17]", "result": "3.1 log2 enrichment (interaction score)"}]}
{"sequence": "GGCUAGAACUAGUGGAUCCCCCGGCGCCCGGCGGCUCGAGCCCGGGUAAGUGUAAAUCGUCUGCAUGCCGCCGGGCGCCAUGCCUGCAGGUCGACUCUAGAAAACAUG", "values": [{"measurement": "binding signal", "setting": "[16]", "result": "5.64 log2 enrichment (interaction score)"}, {"measurement": "binding signal", "setting": "[18]", "result": "3.97 log2 enrichment (interaction score)"}]}
{"sequence": "GGCUAGAACUAGUGGAUCCCCCGGCGCCCGGCGGCUCGAGCCCGGGUAAGUGUUAAUAGUCUGCAUGCCGCCGGGCGCCAUGCCUGCAGGUCGACUCUAGAAAACAUG", "values": [{"measurement": "binding signal", "setting": "[9]", "result": "3.43 log2 enrichment (interaction score)"}, {"measurement": "binding signal", "setting": "[19]", "result": "1.75 log2 enrichment (interaction score)"}, {"measurement": "binding signal", "setting": "[11]", "result": "6.19 log2 enrichment (interaction score)"}]}
{"sequence": "GGCUAGAACUAGUGGAUCCCCCGGCGCCCGGCGGCUCGAGCCCGGGUAAGUGUAAAAAGUCUGCAUGCCGCCGGGCGCCAUGCCUGCAGGUCGACUCUAGAAAACAUG", "values": [{"measurement": "binding signal", "setting": "[15]", "result": "2.14 log2 enrichment (interaction score)"}]}
{"sequence": "GGCUAGAACUAGUGGAUCCCCCGGCGCCCGGCGGCUCGAGCCCGGGUAAGUGUCAAUAGUCUGCAUGCCGCCGGGCGCCAUGCCUGCAGGUCGACUCUAGAAAACAUG", "values": [{"measurement": "binding signal", "setting": "[9]", "result": "1.2 log2 enrichment (interaction score)"}, {"measurement": "binding signal", "setting": "[19]", "result": "5.93 log2 enrichment (interaction score)"}, {"measurement": "binding signal", "setting": "[20]", "result": "2.85 log2 enrichment (interaction score)"}, {"measurement": "binding signal", "setting": "[11]", "result": "5.97 log2 enrichment (interaction score)"}]}
